High-throughput results: PubChem BioAssay, The Scripps Research Institute Molecular Screening Center
PRMT1 inh: PRMT1 methyltransferase inhibitors, primary screen, biochemical, fluorescence polarization | Protein arginine N-methyltransferase 1 (Homo sapiens), Q99873 | recombinant PRMT1, activity-based probe fluorescence polarization | inhibition, % at 2.79 µM | 1.3% of 370,000 active | AID 652257, 2013;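 active means inhibition above about 21% made by adding two undisclosed values, limit read from the data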
Target sequence (Q99873 whole entry, looked up): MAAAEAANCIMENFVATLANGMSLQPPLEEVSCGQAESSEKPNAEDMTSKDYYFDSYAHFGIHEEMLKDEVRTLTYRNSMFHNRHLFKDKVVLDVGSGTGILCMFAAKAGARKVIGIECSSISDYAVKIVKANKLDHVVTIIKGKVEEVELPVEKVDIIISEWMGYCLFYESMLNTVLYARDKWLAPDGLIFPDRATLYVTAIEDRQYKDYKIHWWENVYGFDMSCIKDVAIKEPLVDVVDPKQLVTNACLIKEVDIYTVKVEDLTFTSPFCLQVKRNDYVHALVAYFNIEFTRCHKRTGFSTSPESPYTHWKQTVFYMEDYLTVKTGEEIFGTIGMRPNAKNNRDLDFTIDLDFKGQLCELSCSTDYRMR
MBD2 DNA inh: inhibitors of MBD2 binding to methylated DNA, primary screen, biochemical, TR-FRET, DNA-binding domain, human; Methyl-CpG-binding domain protein 2 (Homo sapiens), Q9UBB5; MBD2 binding to methylated oligonucleotide; inhibition, % at 4.4 µM; 0.31% of 370,000 active; AID 686964, 2013; in the data active means inhibition above about 13%
LEDGF integ inh: blockers of LEDGF/p75-dependent integrase strand transfer – biochemical, TR-FRET, high throughput, primary screen | TR-FRET IN-LEDGF/p75 DNA integration, Eu/Cy5 | inhibition, % at 3.7 µM | 0.64% of 370,000 active | HIV-1 integrase (with human LEDGF/p75);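 active means inhibition above the screen-wide mean plus 3 SD, cut at about 13% in these data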;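 further: signal is the Cy5 over europium emission ratio at 671 and 618 nm; 0% = plate median of compound wells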
UHRF1 MBD2 ctr: UHRF1 methylated DNA binding inhibitors, primary screen, counter-screen for MBD2 inhibitor project, biochemical, TR-FRET, human UHRF1, single concentration. UHRF1 binding to methylated oligo. inhibition, % at 4.4 µM. AID 687016, 2013. E3 ubiquitin-protein ligase UHRF1 (Homo sapiens), Q96T88. 0.75% of 370,000 active; in the data active means inhibition above about 21%;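 further: UHRF1 SRA domain binding a hemimethylated CpG hairpin DNA probe; 0% = median of test compound wells and 100% = reference inhibitor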
* marks the source's active call; other numbers are inactive results. Most compounds without a hit are left out; they make up all but 2.5% or so of the library.

SMILES	PRMT1 inh	MBD2 DNA inh	LEDGF integ inh	UHRF1 MBD2 ctr
O=C1NN(c2ccccc2)C(=O)/C1=C/c1ccc(-c2ccc(Cl)c(C(=O)O)c2)o1	6	0	5	23*
C=C1C(=O)c2sccc2C(c2ccc(OC)c(OC)c2)C1COC(C)=O (stereo not given)	24*	-3	7	3
O=C(c1ccc(C(F)(F)F)cc1)N1CCN(S(=O)(=O)c2ccc3c(c2)OCCCO3)CC1	2	-6	-1	-2
Cc1ccc(-n2nc(-c3ccco3)cc2C(=O)O)cc1	14	10	9	31*
Clc1ccc(C2=CC(c3ccco3)n3ncnc3N2)cc1 (stereo not given)	64*	0	-2	-13
COc1cc(C2NC(=O)NC(c3ccccc3)=C2C(C)=O)c(Br)c(Br)c1O (stereo not given)	2	2	-7	2
Cc1cc(C)cc(C(=O)Nc2ccc(N3CCCC3)cc2)c1	4	1	-3	47*
Cc1cccc2c(=O)c(C(=O)N3CCCCCC3)c[nH]c12	0	10	0	23*
CN1C(=O)c2cccc3c(S(=O)(=O)NCc4ccco4)ccc1c23	22*	-5	-1	-6
O=C(c1nc(SCc2ccc([N+](=O)[O-])cc2)n2ccccc12)C(F)(F)F	-1	1	0	24*
CSc1ccc(C(=O)C2CCCN(C(=O)c3cccnc3SC)C2)cc1 (stereo not given)	1	13	0	26*
O=C(NCCCc1ccccc1)C1CCC(=O)N(Cc2ccc(Cl)cc2)C1 (stereo not given)	4	6	-4	21*
CCCCCCCCCC[n+]1cccc2c3ccccc3ccc21	0	2	-5	-1
Clc1ccc2nc(CN3CCCCCC3)cn2c1	-1	0	2	0
S=C(NCc1ccccc1)NC1CCSc2ccccc21 (stereo not given)	0	7	7	24*
CCC(C)c1ccc(S(=O)(=O)N2CCN(C(C)C(=O)NC3CCCC3)CC2)cc1 (stereo not given)	-2	-1	1	-1
CCOc1ccc(/C=C2/SC(=S)N(n3c(C)ccc3C)C2=O)cc1	2	-2	-4	-1
O=C1NN(c2ccccc2)C(=O)/C1=C\c1ccccc1OCC(=O)N1CCOCC1	21*	-5	6	11
C#CCN(CC=C)Cc1ccc(OC)cc1OC	2	1	-2	1
Cc1ccc(S(=O)(=O)N2CCOCC2)cc1NC(=O)CSc1nc(N)cc(=O)[nH]1	23*	6	1	19
c1ccc(CN=C2CCCc3ccccc3N2)cc1	-2	2	3	0
CCCC(=O)N(c1ccc(C(=O)O)cc1)c1nc(-c2ccccc2)c(C)s1	3	13	3	41*
CC(C)(C)NC(=O)c1ccccc1-c1nc2ccccc2s1	24*	2	-3	0
COC(=O)C1(C)NC(c2ccc(Cl)cc2)C2C(=O)N(c3ccccc3)C(=O)C21 (stereo not given)	-3	-5	6	-3
O=S1(=O)N[C@H](Cc2ccccc2)COc2cc(Br)ccc21	1	5	-3	-1
SMILES	PRMT1 inh	MBD2 DNA inh	LEDGF integ inh	UHRF1 MBD2 ctr
COCCNCC1C(Oc2ccc(Cl)cc2)C(=O)N1c1ccccc1C (stereo not given)	1	-3	-3	4
C[C@@H]1CN([C@H](C)CO)S(=O)(=O)c2ccc(Br)cc2O[C@H]1CN(C)C(=O)C1CC1	0	6	-1	21*
COc1ccc(C)c(NC(=O)[C@@H]2CCCN2S(=O)(=O)c2cccc3cccnc23)c1	3	-1	1	-3
O=S(=O)(c1ccc(N=C2NN=C(c3cc(F)ccc3F)CS2)cc1)N1CCOCC1	55*	-7	1	-11
O=[N+]([O-])c1ccccc1S(=O)(=O)N1CCSCC1	1	1	2	66*
O=C(Nc1nc(-c2cc(Cl)sc2Cl)cs1)c1ccc(Br)s1	4	21*	1	2
CSc1nccc(-c2nn(-c3ccc(C)cc3)ccc2=O)n1	0	9	3	23*
COc1cccc2c1C(=O)c1c(O)c3c(c(O)c1C2=O)C[C@@](O)(C(=O)CO)C[C@@H]3OC1CC(N)C(O)C(C)O1 (stereo not given in full)	141*	112*	4	95*
COc1ccccc1/C=C1\SC(=S)N(CCC(=O)Nc2ccc(C(=O)O)c(O)c2)C1=O	1	2	4	-1
Cc1nc2sc(C(=O)NCc3ccc4c(c3)OCO4)c(N)c2c(C)c1Cl	22*	3	-3	0
CC(C)[C@@H](NC(=O)OC(C)(C)C)c1cc(C(=O)c2c(-c3ccccc3)[nH]c3ccccc23)c(N)s1	23*	7	-4	2
O=C(/C=C/c1ccco1)Nc1ccccc1N1CCCC1	1	-4	-2	-3
CC(C)CNC(=O)C1(C)CCCN1C(=O)CCc1cccs1 (stereo not given)	0	-2	-1	1
O=C1C=CC2(O[C@H](c3ccccc3)[C@@H](c3ccccc3)O2)[C@H](Sc2ccccc2O)C1	96*	8	1	6
COc1ccccc1C(=O)NCCC(=O)NCC1CCCO1 (stereo not given)	3	2	-5	2
COCCCn1cnc2c(c1=O)c1nc3ccccc3nc1n2-c1ccc(C)cc1	1	2	1	-1
CC(C(=O)N1CCc2ccccc21)N(C)CC(=O)Nc1ccccc1Cl (stereo not given)	-1	-2	1	33*
Cc1cc(C)nc(N2N=C(C(F)(F)F)CC2=O)n1	1	-7	-1	1
O=C(O)c1ccc(NC(=O)c2cccc(S(=O)(=O)Nc3ccc(C(=O)O)cc3)c2)cc1	2	7	-2	2
Cc1ccc(CC(=O)NNC(=O)c2ccncc2)cc1C	24*	-1	-2	3
CN1CCc2c(sc3c2C(=O)NC(c2ccccn2)N3)C1 (stereo not given)	27*	-4	-7	-4
Nc1ccc2c(c1)-c1ccccc1S(=O)(=O)N2	22*	-5	-5	-1
C=CCn1c(SCC(=O)O)nc2sc(CC)cc2c1=O	-4	-5	3	0
Cc1cc2[nH]cnc2c([N+](=O)[O-])c1C	4	2	-6	7
CC(=O)NC(CC(=O)Nc1ccc(S(=O)(=O)N2CCCCC2)cc1)c1ccccc1 (stereo not given)	-2	-4	-1	-1
N#Cc1c(NC(=O)c2ccccc2Cl)n(Cc2ccccc2)c2nc3ccccc3nc12	2	1	16*	10
COc1ccccc1NC(=O)C(C)OC(=O)C1COc2ccccc2O1 (stereo not given)	1	3	-1	0
CCOC(=O)c1ccc(S(=O)(=O)Nc2nc3cc(S(=O)(=O)NC4=NCCCCC4)ccc3s2)cc1	41*	-2	-10	-4
